# Laboratory results taken from PubChem BioAssay (NCI).
# Where “and” joins values, the source holds several entries; their conditions need not be identical. Identical values can stand only once. Compounds without any hit were thinned out: in the full panel of roughly 83,000, 20% have a hit.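 Single-concentration screen, 48 h exposure, 96-well plates. Endpoint: percent growth. Below 10 = active.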 Calls of active or inactive are those of the source.
# System: MCF7 breast
# Test: NCI-60 one-dose screen, 48 h (100 = growth as untreated, 0 = no growth, -100 = all killed)
# Details: 10 µM unless noted
row,SMILES,growth
1,C=C1C(=O)OC2/C=C(\CO)CC/C=C(\CO)CC(OC(=O)C(C)C)C12 (stereo not drawn),-82.7% [100 µM] (active) and -70% [100 µM] (active)
2,COC(=O)/C=C\C(C#N)(C#N)N=Cc1ccsc1,-73.8% [100 µM] (active) and -39.1% [100 µM] (active)
3,Clc1c(Cl)c(Cl)c2nn(C3CCCO3)nc2c1Cl (stereo not drawn),15.9% [100 µM] (inactive) and -100% [100 µM] (active)
4,COC(=O)/C(=N\NC(=S)NN)C(C(=O)OC)C(=O)C(=O)Nc1cccc(C(F)(F)F)c1 (stereo not drawn),63.8% [100 µM] (inactive) and 8.67% [100 µM] (active)
5,COc1c(O)ccc(C2=Cc3ccc(O)cc3OC2)c1OC,-13.9% [100 µM] (active) and -13.3% [100 µM] (active)
6,N#Cc1nc(-c2cccc(-c3nc(C#N)c(N)o3)n2)oc1N,58.8% [100 µM] (inactive) and -19.4% [100 µM] (active)
7,CCOC(=O)c1cc(C)nc2c1c(=O)n(-c1ccccc1)c(=O)n2CCCCN1CCN(c2ncccn2)CC1,100% [100 µM] (inactive) and 90.8% [100 µM] (inactive)
8,N#Cc1nc(C(F)(F)F)oc1N,66.3% [100 µM] (inactive) and 98.4% [100 µM] (inactive)
9,O=C(CCc1ccc(O)c(O)c1)c1ccc(O)c(O)c1O,-69.8% [100 µM] (active) and -72.6% [100 µM] (active)
10,COc1ccc2c(c1)N(C(C)=O)CN1C(=O)CCC21 (stereo not drawn),86.1% [100 µM] (inactive) and 85.1% [100 µM] (inactive)
11,Clc1ccc(C2NN=C3c4ccccc4OCC32)cc1 (stereo not drawn),-15.5% [100 µM] (active) and -82.5% [100 µM] (active)
12,Cc1cc(S(=O)(=O)O)c(NC(=O)c2oc3cc(O)ccc3c(=O)c2C)cc1Cl,100% [100 µM] (inactive) and 86.3% [100 µM] (inactive)
13,COc1ccc2nc(NC(=O)/C(C#N)=C/c3ccccc3)sc2c1,4.79% [100 µM] (active) and 1.62% [100 µM] (active)
14,O=C(O)COc1cc(-c2ccccc2F)nc2cc3c(cc12)OCO3,86.4% [100 µM] (inactive) and 58% [100 µM] (inactive)
15,COC(=O)c1cnn2c1n[n+]([O-])c1ccccc12,68.2% [100 µM] (inactive) and 11.8% [100 µM] (inactive)
16,C/C=C1\NC(=O)[C@H]2CSSCCC=C[C@H](CC(=O)N[C@H](C(C)C)C(=O)N2)OC(=O)[C@H](C(C)C)NC1=O,-73.3% [0.1 µM] (active) and -95.5% [0.1 µM] (active)
17,C[C@@H]1C[C@](O)([C@@H](C)Cl)C(=O)O[C@@H]2CCN3CC=C(COC(=O)[C@]1(C)O)[C@H]23,82.2% [100 µM] (inactive) and 71.5% [100 µM] (inactive)
18,COc1cc(Oc2c(C)c(Cl)c(OC)c(Cl)c2OC)c2c(c1Cl)COC2=O,-6.77% [100 µM] (active) and -26.7% [100 µM] (active)
19,CC(=N\N=C\c1ccccn1)/C(C)=N/N=C/c1ccccn1,76.4% [100 µM] (inactive) and 78.5% [100 µM] (inactive)

row,SMILES,growth
1,N#CC(=S)Nc1ccc(F)cc1,13.1% [100 µM] (inactive) and -70.2% [100 µM] (active)
2,COc1ccc2cc1Oc1ccc(cc1)C[C@@H]1c3cc(c(OC)cc3CCN1C)Oc1c(OC)c(OC)cc3c1[C@H](C2)N(C)CC3,35.9% [100 µM] (inactive) and -90.5% [100 µM] (active)
3,N#Cc1c(N)oc(-c2cccc([N+](=O)[O-])c2)c1C#N,12.3% [100 µM] (inactive) and -50% [100 µM] (active)
4,Cc1ccc2c(sc(-c3ccc4c(c3)sc(-c3ccc5c(c3)sc(-c3ccc(N(C)C)cc3)[n+]5C)[n+]4C)[n+]2C)c1S(=O)(=O)O (tested in a mixture with another compound),35.5% [100 µM] (inactive) and -81.2% [100 µM] (active)
5,CCCCCCSC[C@H](OC(C)=O)[C@@H](OC(C)=O)[C@@H](OC(C)=O)[C@@H](COC(C)=O)OC(C)=O,28.8% [100 µM] (inactive) and 79.7% [100 µM] (inactive)
6,CCOC(=O)COc1cc(-c2ccccc2)nc2cc(F)ccc12,49.3% [100 µM] (inactive) and 35.8% [100 µM] (inactive)
7,CC1=C2NCN(C)N=C2C(C#N)(C#N)C1(C#N)C#N,-60.6% [100 µM] (active) and -73.1% [100 µM] (active)
8,CCC/C(Cl)=N/OC(=O)Nc1cccc(F)c1,-73.4% [100 µM] (active) and -100% [100 µM] (active)
9,COC(=O)C(C(=O)C(=O)Nc1c(C)cccc1C(C)(C)C)c1nc2ccc(Cl)cc2[nH]c1=O (stereo not drawn),69.9% [100 µM] (inactive) and 60.9% [100 µM] (inactive)
10,CNc1nc2c(C)ccc3[nH]c(N(C)C)nc3c-2n1,8.99% [100 µM] (active) and 1.25% [100 µM] (active)
11,CC(=O)C1=C(C)N2C(=NC3=C(CCc4ccccc43)C2c2cccc(Br)c2)S1 (stereo not drawn),35.9% [100 µM] (inactive) and 33.8% [100 µM] (inactive)
12,O=C1NC(N/N=C\C(O)C(O)C(O)C(O)CO)=N/C1=C\c1ccc(Cl)cc1 (stereo not drawn),58.4% [100 µM] (inactive) and 13.9% [100 µM] (inactive)
13,CC(C)/C(Cl)=N/OC(=O)Nc1cccc(C(F)(F)F)c1,-79.5% [100 µM] (active) and -84.4% [100 µM] (active)
14,COc1ccc2c(=O)c(-c3cc4c(cc3OC)OCO4)coc2c1,74% [100 µM] (inactive) and 47.3% [100 µM] (inactive)
15,N/N=C(\C(=O)Nc1ccc([N+](=O)[O-])cc1)C(C1=Nc2cc([N+](=O)[O-])ccc2NC1)[N+](=O)[O-] (stereo not drawn),45.9% [100 µM] (inactive) and 33.8% [100 µM] (inactive)
16,COc1ccc2cc1Oc1ccc(cc1)CC1c3cc(OC)c(cc3CCN1C)Oc1c(OC)c(OC)cc3c1C(C2)N(C)CC3 (stereo not drawn),24.7% [75 µM] (inactive) and -97.6% [75 µM] (active)
17,CCCCCCCCCC(=O)CC(=O)c1c(O)cc(O)cc1O,-63.3% [75 µM] (active) and -13.9% [75 µM] (active)
18,C=C1C(=O)O[C@H]2C[C@@]3(C)[C@H](O)CCC(=C)[C@@H]3[C@@H](OC(C)=O)[C@H]12,-83.4% [100 µM] (active) and -77.4% [100 µM] (active)
19,COC(=O)C(/C(=N/NC(N)=O)C(=O)Nc1ccc(C)cc1)c1nc2ccc([N+](=O)[O-])cc2[nH]c1=O (stereo not drawn),68.7% [100 µM] (inactive) and 41.2% [100 µM] (inactive)
